Among the data in PubChem BioAssay (NCATS) are Potency values, retold here.

Results filed as inconclusive are left out. Entries that show only a call come without a potency. The source made the active and inactive calls. Calls follow the shape of the dose curve; as a rule, active = well fitted inhibition curve with a large enough effect; inconclusive = small, poorly fitted or top-dose-only effect; inactive = flat fitted curve, though single readings scatter.

For this assay, the target named is Calcium and integrin-binding protein 1 (Homo sapiens) (UniProt Q99828). The assay can be described thus: Primary qHTS for Identification of Calcium Integrin Binding Protein 1 (CIB1) Competitor (AID 1508620). Also: top concentration of the series differs between compounds. The note with it: CIB1-GST / FITC-alphaIIb peptide fluorescence polarization; series mostly up to 114 µM. The procedure, abridged: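 Fluorescence polarization competition: GST-tagged CIB1 (1 uM final) preincubated with compound 15 min at room temperature, then FITC-labelled alphaIIb peptide (100 nM final) added. After 15 min at room temperature, polarization read at Ex 480/Em 540.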
Chain of Calcium and integrin-binding protein 1 (Homo sapiens) (Q99828 whole entry, looked up): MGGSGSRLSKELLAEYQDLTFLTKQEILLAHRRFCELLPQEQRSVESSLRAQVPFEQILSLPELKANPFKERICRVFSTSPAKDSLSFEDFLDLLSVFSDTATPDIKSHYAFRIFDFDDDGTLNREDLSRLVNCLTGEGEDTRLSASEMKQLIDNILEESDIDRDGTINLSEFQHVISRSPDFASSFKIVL
Consider `O=S(=O)(NC1CCCC(NS(=O)(=O)c2c(F)cccc2F)C1)c1ccc2c(c1)OCCO2` (configuration not stated), for which the Potency result is “inactive”.
`CNC(=O)c1cnn2c(C)cc(C)nc12`: the Potency result is “inactive”.
Under `O=[S+]([O-])(Nc1ccc(C2CCNCC2)cc1)c1ccc(NCc2ccc(Cl)cc2O)cc1` stands “inactive”; under `COc1ccc(S(=O)(=O)N2CCN(S(=O)(=O)c3c(F)cccc3F)CC2)cc1`, “inactive”; under `CC(C)c1ccccc1-c1ncc(F)c(NC2(c3ccc(-c4cccnc4)cc3)CC2)n1`, “inactive”.
The result for `COC(=O)C1CCc2sc(NC(=O)Cc3ccccc3)c(C(=O)Nc3ccc(Cl)cc3)c21` (configuration not stated) reads “inactive”.
Under `O=C(CNC(=O)c1ccccc1)OC(C(=O)Nc1cc([N+](=O)[O-])ccc1F)c1ccccc1` (configuration not stated) stands “inactive”.
In the case of `FC(F)(F)c1ccccc1-c1nc2c(c(NCc3ccc(-c4cccnc4)cc3)n1)CCC2`, the Potency entry was “inactive”.
In the case of `CC(=O)Nc1ccc(S(=O)(=O)N2CCN(S(=O)(=O)c3c(F)cccc3F)CC2)cc1`, the Potency entry is “inactive”.
As to `Clc1ccccc1-c1ccc2ncnc(NCc3cccs3)c2c1`, the Potency result is “inactive”.
With `CC(=O)Nc1ccc(-c2c(NC(C)=O)sc3c2CCNC3)cn1`, the Potency result was “inactive”.
As for `Cc1ccc(-c2nnc(NC(=O)Nc3ccc4ccccc4c3)s2)cc1`, the Potency entry is “inactive”.
As to `CC(C)(C)Nc1nc(C#N)nc(Nc2ccccc2)n1`, the Potency entry is “inactive”.
For `N#Cc1ccc(Nc2ncc(-c3cccc4ccccc34)o2)cc1`, the Potency result is “inactive”.
The result for `CN(C)c1ccc(C(=O)NCC(=O)OC(C(=O)Nc2cc(C(F)(F)F)ccc2Cl)c2ccccc2)cc1` (configuration not stated) reads “inactive”; that for `COc1ccc(C(=O)N(Cc2ccccc2)Cc2cccs2)c(O)c1`, “inactive”; that for `CC(=O)Nc1sc2c(c1-c1nccs1)CCNC2`, “inactive”.
